Inconclusive results are not listed. Where a call stands in place of a potency, no number is given. Unmarked numbers belong to inactive results. Active and inactive are the calls of the source. The call rests on the fitted dose curve; in most records, active means well fitted curve in the direction sought with a large enough effect; inconclusive means small, poorly fitted or top-dose-only effect, or another doubt; inactive means no such curve, though single readings can be large; an effect the other way counts as inactive or inconclusive.
How the values were obtained:
[1] = OV-KATE Cancer Cell Toxicity qHTS against the NCATS CANVASS Library (AID 1347345); further: potency means the concentration at half of the fitted maximal effect
How it was run: (§1)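 1000 cells/well; 4 h settle; 11-pnt titration; 72 h, 37 degrees C, 5% CO2; CellTiter-Glo, 15min RT; luminescence read.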

[2] = UWB1.289 Cancer Cell Toxicity qHTS against the NCATS CANVASS Library (AID 1347347); further: nearly all actives have a fitted effect of over 60% in size; further: potency means the concentration at half of the fitted maximal effect
How it was run: as §1

[3] = OV-SAHO Cancer Cell Toxicity qHTS against the NCATS CANVASS Library (AID 1347348); further: nearly all actives have a fitted effect of over 55% in size; further: potency means the concentration at half of the fitted maximal effect
How it was run: as §1

[4] = SW1088 Cancer Cell Toxicity qHTS against the NCATS CANVASS Library (AID 1347350); further: nearly all actives have a fitted effect of over 75% in size; further: potency means the concentration at half of the fitted maximal effect
How it was run: as §1

[5] = A2780 Cisplatin Sensitive Ovarian Cancer Cell Toxicity qHTS against the NCATS CANVASS Library (AID 1347353); further: nearly all actives have a fitted effect of over 60% in size; further: potency means the concentration at half of the fitted maximal effect
How it was run: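 Seventy-two-hour exposure of cisplatin-sensitive A2780 ovarian cells to an 11-concentration qHTS series; cytotoxicity is inferred from loss of ATPLite luminescence. Bortezomib titration served as positive control.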

[6] = UWB1.289-WTBRCA1 Cancer Cell Toxicity qHTS against the NCATS CANVASS Library (AID 1347354)
How it was run: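 qHTS cytotoxicity: compounds tested in 11 concentrations on 1000 seeded cells per well over 72 h; bortezomib served as control; signal from CellTiter-Glo luminescence.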

[7] = HPAF-II 12hr Apoptosis Induction qHTS against the NCATS CANVASS Library (AID 1347358)
How it was run: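 Apoptosis in HPAF-II pancreatic cancer cells is scored as caspase 3/7 luminescence following a 12-hour exposure to an 11-point compound series.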

[8] = HPAF-II 18hr Apoptosis Induction qHTS against the NCATS CANVASS Library (AID 1347360)
How it was run: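 HPAF-II cells at 500/well were exposed for 18 h at 37 C to an 11-point compound series. Caspase-3/7 activity was read by Caspase-Glo luminescence after 15 min at RT.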

[9] = G06 Cancer Cell Toxicity qHTS against the NCATS CANVASS Library (AID 1347368); further: nearly all actives have a fitted effect of over 60% in size; further: potency means the concentration at half of the fitted maximal effect
How it was run: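 Cytotoxicity toward canine glioma G06 cells is scored from cellular ATP via luminescence after 72 hr compound exposure at 500 cells/well.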

[10] = qHTS for Hypoxia signaling pathway (HIF-1) antagonists against the NCATS CANVASS Library (AID 1347374); further: nearly all actives have a fitted effect of over 60% in size; further: potency means the concentration at half of the fitted maximal effect
How it was run: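 HRE-bla ME-180 cells (2,000/well, 0.5% dialyzed FBS) were pre-incubated 5 h, then given an 11-point compound series plus CoCl2 (60 uM solution as added) for 17 h at 37C. CCF4 β-lactamase read (ex 405, em 460/530 nm) after 2 h at RT.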

[11] = qHTS for Hypoxia signaling pathway (HIF-1) agonists against the NCATS CANVASS Library (AID 1347375)
How it was run: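 Inducers of HIF-1 signaling were detected in ME-180 cells bearing an HRE-driven beta-lactamase reporter after 17 h compound exposure. Activity came from CCF4-AM FRET emission ratio (460/530 nm) in qHTS format.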

[12] = DH5-alpha competent E. coli microbial cell viability qHTS against the NCATS CANVASS Library (AID 1347377); conditions: outcome: dose series up to 46.1 µM unless noted
How it was run: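 Cell viability of competent DH5-alpha E. coli is scored from ATP content by luminescence. Cells sit overnight at 37C with compound across an 11-point concentration series.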

[13] = qHTS for H2AX Agonists against the NCATS CANVASS Library (AID 1347378)
How it was run: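 CHO-K1 cells (1000/well, overnight at 37C) exposed to compounds at several concentrations for 3 hr at 37C, 0.76% DMSO final. Lysates read by TR-FRET (phospho-H2AX S139 Eu-cryptate antibody / H2AX-d2 antibody) after 24 hr at room temperature; 665/615 nm ratio.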

[14] = qHTS for Activators of p53 Stress Response Pathway screened against the NCATS CANVASS Library (AID 1347388)
How it was run: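 Beta-lactamase reporter driven by p53 response elements in HCT-116 cells, read as the 460 nm/530 nm emission ratio after CCF4 loading, following 16 h of exposure to an 11-point series. Cell viability was measured in the same wells by CellTiter-Glo luminescence.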

[15] = qHTS assay for small molecule disruptors of mitochondrial membrane potential screened against the NCATS CANVASS Library (AID 1347389)
How it was run: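 Compounds tested in 11-point qHTS series on HepG2 cells for 1 hr; membrane-potential dye added for 30 min at 37C. Lower red-to-green ratio indicates loss of potential.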

[16] = Secretion counterscreen for inhibitors of the SERCaMP assay screened against the NCATS CANVASS Library (AID 1347390);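 further: light from luciferase secreted into medium read as a measure of general secretion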; further: potency means the concentration at half of the fitted maximal effect
How it was run: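 SH-SY5Y cells with constitutively secreted GLuc reporter, 1000 cells/well, treated 20 h at 37C with compounds at 0.001 - 77 uM final; secreted luciferase read as luminescence after coelenterazine; Brefeldin A as positive control.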

[17] = qHTS for activators of Nrf2/ARE signaling pathway screened against the NCATS CANVASS Library (AID 1347391); further: nearly all actives have a fitted effect of over 60% in size
How it was run: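 Cells carrying an ARE-driven beta-lactamase reporter (HepG2 background) are dosed for 16 h, then stained with CCF4. Cell viability in the same wells is measured by CellTiter-Glo luminescence.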

[18] = qHTS for inhibitors of ER calcium dysfunction: SERCaMP assay screened against the NCATS CANVASS Library (AID 1347393); further: nearly all actives have a fitted effect of over 40% in size; further: potency means the concentration at half of the fitted maximal effect
How it was run: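 Thapsigargin-induced ER calcium depletion drives GLuc-SERCaMP secretion from SH-SY5Y cells; compounds given 16 h beforehand were scored by lowered coelenterazine luminescence after 4 h challenge.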

[19] = qHTS for inhibitors of Wild type Zika virus screened against the NCATS CANVASS Library (AID 1347396);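 further: ATP luminescence of surviving cells so rescue from viral cell killing; series mostly up to about 46 µM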
How it was run: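 Using ATP-based luminescence (CellTiter Glo), this screen scores rescue of Vero 766 cells from wild-type Zika killing at 72 h post-infection. Compounds are tested in a concentration series.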

[20] = Redox Reaction Profiling qHTS: Assay Interference Panel against the NCATS CANVASS Library (AID 1347401)
How it was run: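 Cell-free redox surrogate: 5 uM resazurin + 200 uM DTT, 50 mM HEPES pH 7.3/50 mM NaCl; cpds pinned, 11-pt qHTS; Ex525/Em598 read t0 and t=15 min, dark.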

Row | SMILES | Potency [1] | Potency [2] | Potency [3] | Potency [4] | Potency [5] | Potency [6] | Potency [7] | Potency [8] | Potency [9] | Potency [10] | Potency [11] | outcome [12] | Potency [13] | Potency [14] | Potency [15] | Potency [16] | Potency [17] | Potency [18] | Potency [19] | Potency [20]
1 | C[C@@]12CCC[C@@](C)(C(=O)O)[C@H]1C[C@@H](O)[C@]13C[C@H]4C[C@H](O[C@@]4(C)C1)[C@@H]23 | inactive | inactive | inactive | inactive | inactive | inactive | inactive | inactive | inactive | inactive | inactive | inactive | inactive | inactive | inactive | inactive | inactive | inactive | inactive | inactive
2 | COc1ccc([C@@H]2c3cc(OC)c(OC)cc3C(=O)C(C)C2C)cc1OC (some centres not stated) | inactive | inactive | inactive | inactive | – | inactive | inactive | – | inactive | inactive | inactive | inactive | inactive | inactive | inactive | inactive | – | 38.4 µM (active) | inactive | inactive
3 | C[C@@]12CCC[C@@](C)(C(=O)O)[C@H]1CC[C@]13C[C@H]4C[C@H](O[C@@]4(C)C1)[C@H]32 | inactive | 7.47 µM (active) | inactive | inactive | inactive | – | inactive | – | inactive | inactive | inactive | inactive | inactive | inactive | inactive | inactive | inactive | inactive | inactive | inactive
4 | COC1C(O)C(OC(N)=O)C(Oc2ccc3c(O)c(NC(=O)c4ccc(O)c(CC=C(C)C)c4)c(=O)oc3c2C)OC1(C)C (configuration not stated) | inactive | inactive | inactive | inactive | inactive | inactive | inactive | – | inactive | inactive | inactive | inactive | inactive | inactive | – | 24.3 µM (active) | inactive | 27.2 µM (active) | inactive | inactive
5 | C[C@@H](CCC[C@]1(C)C(=O)C=C[C@]23C[C@H]4C[C@H](O[C@@]4(C)C2)C31)C(=O)N[C@@H](CO)C(=O)O (some centres not stated) | inactive | inactive | inactive | inactive | inactive | inactive | – | inactive | inactive | inactive | inactive | inactive | inactive | inactive | inactive | inactive | – | inactive | inactive | inactive
6 | CC1C(=O)C23CCC1C[C@]21O[C@@H]2C(C)(C)C=CC(=O)[C@@]23COC1=O (some centres not stated) | inactive | inactive | inactive | inactive | inactive | inactive | inactive | inactive | inactive | inactive | inactive | inactive | inactive | inactive | inactive | inactive | inactive | – | inactive | inactive
7 | CCC1=C2CCCN3C(=O)O[C@H]([C@H]1OC(C)=O)[C@H]23 | inactive | inactive | inactive | inactive | inactive | inactive | – | – | inactive | inactive | inactive | inactive | inactive | inactive | inactive | inactive | inactive | inactive | inactive | inactive
8 | CCCCCCCCC[C@@H]1C[C@@H]2CC[C@H]3[C@@H](C(=O)OCCCCN=C(N)N)[C@@H](C)N=C(N1)N23 | 13 µM (active) | 10.3 µM (active) | 9.2 µM (active) | 13.1 µM (active) | – | – | inactive | – | 2.05 µM (active) | – | – | – | – | inactive | inactive | inactive | inactive | inactive | inactive | inactive
9 | CC1C(=O)C23CCC1C[C@@]21O[C@H]2C(C)(C)C=CC(=O)[C@@]23COC1=O (some centres not stated) | inactive | inactive | – | inactive | inactive | inactive | inactive | inactive | inactive | inactive | inactive | inactive | – | inactive | inactive | inactive | inactive | inactive | inactive | inactive
10 | C/C(=C\[C@H](C)C(=O)CCCC1CC(=O)NC(=O)C1)[C@@H]1OC(=O)/C=C/CC/C=C/C[C@@H](O)[C@@H]1C | 2.11 µM (active) | 2.11 µM (active) | 2.98 µM (active) | – | 0.833 µM (active) | – | inactive | inactive | 1.05 µM (active) | 1.06 µM (active) | inactive | inactive | – | inactive | inactive | 3.84 µM (active) | inactive | inactive | inactive | –
11 | CC(=O)O[C@H]1CC[C@@]2(C)C(CC[C@]3(C)C2CC=C2C4CC(C)(C)CC[C@]4(C)CC[C@]23C)C1(C)C (some centres not stated) | inactive | inactive | inactive | inactive | inactive | inactive | – | – | inactive | inactive | inactive | inactive | inactive | inactive | – | inactive | inactive | inactive | inactive | inactive
